Rows were chosen to be rich in hits. Some 6.5% of all compounds tested hit in one or more screens of this group.
NADH enzymes = blocks coupling enzymes of NAD/NADH assays. IC50, µM (highest dose often 10 µM), inactives show top-dose inhibition. 65,000 compounds, 0.02% hits. coupled PK/LDH NADH assays, four targets;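 active = single-dose screening hits from any of four coupled enzyme assays that gave an IC50 when retested across doses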;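 note: the DPM-DC format reads NADH fluorescence rather than 340 nm absorbance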
Spn PMK inh = blocks S. pneumoniae phosphomevalonate kinase; purified PMK, PK/LDH-coupled NADH absorbance 340 nm; inhibition, % at 10 µM; 65,000 compounds, 0.49% hits;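 active = top-ranked compounds by inhibition in the single 10 µM screen, taking a fixed number of the strongest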;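 note: 0% = full reaction with DMSO carrier and 100% = background rate without enzyme reaction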
Spn MK inh = S. pneumoniae mevalonate kinase inhibition; purified MK, PK/LDH-coupled NADH absorbance 340 nm; inhibition, % at 10 µM; 65,000 compounds, 0.48% hits; AID 555;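 active = ranked among the strongest by inhibition in the single 10 µM screen, a fixed top-ranked set picked for dose follow-up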
DPM-DC inhibit = inhibitors of Streptococcus pneumoniae diphosphomevalonate decarboxylase; AID 556; purified DPM-DC, PK/LDH coupled NADH fluorescence; calls only at 10 µM; 65,000 compounds, 0.49% hits;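 active = the 320 compounds with the highest percent inhibition in the single-dose primary screen, excluding strongly autofluorescent ones, cut at about 32% in these data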;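 note: kinetic rate of NADH fluorescence loss reporting ADP formed by the decarboxylase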
Fluor 339 460 = intrinsic fluorescence of library compounds, ex339/em460 – biochemical, MLSMR library, data from DPM-DC assay, artefact control, profiling panel; compound autofluorescence, ex339/em460 nm, NADH buffer; active compounds read high; 1 = no-compound wells, NADH background; fluorescence fold increase at 10 µM; 65,000 compounds, 5.5% hits;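 active = at 10 µM, mean starting fluorescence two-fold or more over control wells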;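 note: signal is the first read of a kinetic run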
A340 absorber = absorbance at 340 nm; compound absorbance at 340 nm, fold over control; fold change at 10 µM; 65,000 tested, under 10 active; AID 708;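 active = at 10 µM dose, initial 340 nm absorbance at least 2 fold that of control wells; inactive = change under 2 fold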;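 note: initial absorbance extrapolated from kinetic A340 decline of NADH oxidation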
* = called active by the depositor; i = inactive; nt = no result given; + = active, no number.

SMILES	NADH enzymes	Spn PMK inh	Spn MK inh	DPM-DC inhibit	Fluor 339 460	A340 absorber
Cc1cccc(OCc2nc(C#N)c(N3CC(C)CC(C)C3)o2)c1 (stereo unspecified)	3%	0	8	i	1.1	1
CCOC(=O)c1c(NC(=O)Cc2cccs2)sc2c1CCCC2	5%	16	0	i	1.1	1
CCOC(=O)CC1(C)NC(=O)c2c(C)sc(C(=O)OCC)c2N1 (stereo unspecified)	9%	9	8	nt	3.9*	1.1
N#Cc1nc(-c2ccc(OCc3ccccc3Cl)cc2)oc1NCCCn1ccnc1	1%	0	2	i	2.3*	1.1
C=CCNC(=O)c1c(N)n(-c2cccc(S(N)(=O)=O)c2)c2nc3ccccc3nc12	4%	8	0	nt	2.1*	1.1
COCCn1c(N)c(C(=O)OCc2ccccc2)c2nc3ccccc3nc21	4%	8	0	nt	3.8*	1.1
CCCCn1ccc(=O)c2c(C(F)(F)F)nccc21	4%	0	12	i	1.1	1.1
c1ccc(Cn2nnc3c(N4CCc5ccccc5C4)ncnc32)cc1	5%	10	5	i	1.1	0.97
COc1ccc(-c2nc3ccccc3c(=O)n2CCCN2CCOCC2)cc1	4%	8	4	i	1.1	1
COC(=O)c1ccccc1NC(=O)c1cc2ncc(Br)cn2n1	10%	5	13	i	2.1*	1.1
COc1ccc(-c2cn3c4c(sc3n2)CCCC4)cc1	4%	6	6	i	1.1	1
Cc1ccc(C2C=C(c3ccccc3OC(F)F)Nc3ncnn32)cc1 (stereo unspecified)	12%	14	13	i	2.1*	1
COCCNC(=O)c1c[nH]c2ccc(S(=O)(=O)N3CCC4(CC3)OCCO4)cc2c1=O	10%	19	0	nt	2.1*	1.1
Nc1nc(-c2nc3ccccc3[nH]2)cs1	1%	0	2	i	1.1	1.1
Clc1c(CSc2nc3ccccc3o2)nc2ccccn12	4%	11	1	i	1.1	0.98
Cc1ccc(C2NC(=O)NC3=C2CCc2ccccc23)cc1 (stereo unspecified)	8%	12	9	i	2.6*	1
N#Cc1nc(-c2ccccc2Cl)oc1NCC1CCCO1 (stereo unspecified)	6%	2	1	i	1.7	1.1
COc1ccc2c(c1)C1(C)CC(C)(C)N2C(=O)N1c1ccccc1 (stereo unspecified)	10%	0	2	+	1.4	0.98
COCCNC(=O)CN1CCC(n2c(C)nc3cc(C(F)(F)F)ccc32)CC1	3%	8	0	i	1.1	1
O=C(c1cccs1)N(CCO)Cc1cc2cc3c(cc2[nH]c1=O)OCCO3	7%	1	0	i	2.5*	1.1
COCCNC(=O)c1c(N)n(-c2cccc(C)c2)c2nc3ccccc3nc12	9%	7	11	nt	3.9*	1
CCOC(=O)c1cc2c(=O)n3ccccc3nc2n(CC(C)C)c1=NC(=O)c1ccco1	3%	0	9	nt	2.5*	1
CCOc1ccc(C2c3c(oc4cc(C)c(C)cc4c3=O)C(=O)N2CCCN(C)C)cc1OC (stereo unspecified)	14%	28*	10	i	1.1	1.1
COc1cc2nc(N(C)C)nc(N)c2cc1OC	11%	11	10	nt	5*	1.1
CCN1C=C(C(=O)OC)C(c2cccc(C)c2)C(C(=O)OC)=C1	2%	0	3	nt	2.2*	1.1
SMILES	NADH enzymes	Spn PMK inh	Spn MK inh	DPM-DC inhibit	Fluor 339 460	A340 absorber
c1ccc2c(c1)ncc1cccn12	5%	8	1	nt	2.1*	1.1
COC(=O)c1[nH]c2cccc(OC)c2c1NC(=O)CCN1CCC(C)CC1	8%	15	0	i	2	1.1
COC(=O)c1ccc(N2C(=O)CC(Sc3n[nH]c(C)n3)C2=O)cc1 (stereo unspecified)	12%	12	11	i	0.99	1
CC(C)Cc1nnc(NC(=O)c2ccncc2)s1	9%	14	0	i	1	1.1
COc1cccc(C(=O)N2CCN(S(=O)(=O)Cc3ccccc3)CC2)c1OC	4%	8	2	i	1	1
NC(=O)C1(N2CCCCC2)CCN(C(=O)c2cccn3c(=O)c4cc(Cl)ccc4nc23)CC1	7%	14	0	nt	4.9*	1.1
CC(C)(Oc1ccc(Cl)cc1)C(=O)Nc1ccc2oc(-c3ccncc3)nc2c1	4%	3	5	nt	3.4*	1.1
COc1ccc(C(=O)Nc2ccncc2)cc1OC	14%	40*	3	i	0.96	1
CCOC(=O)C1=C(N)OC2=C(C(=O)CCC2)C1c1cccnc1 (stereo unspecified)	4%	0	12	i	1.1	1
O=c1c(-c2ccc(F)cc2)coc2cc(O)ccc12	5%	0	9	nt	2.2*	1.1
CC(C)CCn1cnc2c(cnn2-c2ccc(Cl)cc2)c1=O	5%	9	7	i	1.1	1
CCS(=O)(=O)N1CCCC(C(=O)NC2CCC(C)CC2)C1 (stereo unspecified)	9%	22	5	i	1.1	0.98
C#C[C@]1(O)CC[C@H]2[C@@H]3CCc4cc(O)ccc4[C@H]3CC[C@@]21C	1%	0	4	i	1.1	1
CCOC(=O)C1CCCN(C(=O)C2CCCN(S(C)(=O)=O)C2)C1 (stereo unspecified)	9%	26*	1	i	1.1	0.99
CCOc1ccccc1Oc1coc2cc(OC(=O)c3ccco3)ccc2c1=O	6%	0	9	i	1.5	1.1
Cc1cc(N2CCOCC2)nc2ccc(NC(=O)CCC(=O)N3CCCCC3)cc12	7%	11	2	nt	4.7*	1
Cc1cc(=O)oc2c(CN3CCN(C)CC3)c(O)c(Cl)cc12	5%	9	0	nt	2.5*	1
CCCCn1c(=NC(=O)c2ccco2)c(C(=O)OCC)cc2c(=O)n3ccccc3nc21	6%	0	12	nt	2.2*	1
Cc1csc2nc3ccccc3c(=O)n12	6%	4	5	i	2*	1
Nc1c(C(=O)NCC2CCCO2)c2nc3ccccc3nc2n1/N=C/c1ccncc1 (stereo unspecified)	3%	9	1	i	1.1	1.1
COc1ccc(OC)c(-n2c(N)c(C(=O)NCC3CCCO3)c3nc4ccccc4nc32)c1 (stereo unspecified)	0%	0	0	nt	2.1*	1.1
CC(=O)NC1N=C(C)N(c2ccccc2)C1=O (stereo unspecified)	9%	28*	0	i	1.1	1.1
COc1ccc(CCNc2oc(-c3ccc(OC)c(OC)c3)nc2C#N)cc1	4%	0	8	nt	3.9*	1.1

Compound activity: PubChem, SRMLSC
